Compounds without any hit were thinned out: in the full panel of roughly 83,000, 20% have a hit.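 Negative percent growth values reflect cell death: -40 means 40% of the cells present at the start died, and -100 means all died.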 Calls of active or inactive are those of the source. The calls were made as follows: active = growth percent below 10; inactive = the rest.
Each molecule was assayed on HL-60(TB) leukemia (assay: NCI-60 one-dose screen, 48 h (100 = growth as untreated, 0 = no growth, -100 = all killed)). Settings: 10 µM unless noted.
`Cn1c(SCC(=O)c2cccs2)nc2ccccc2c1=O` was tested, and the growth was 91.8% (inactive). With `Cn1c(SCC(=O)c2ccco2)nc2ccccc2c1=O` the growth was 98.3% (inactive). With `O=C(CN1CCN(c2cc(=O)n(-c3ccccc3)c3ccccc23)CC1)Nc1cccc(C(F)(F)F)c1` the growth was 28.6% (inactive). For `COC(=O)c1cccc(NC2=CC(=O)C(C)=C(C)C2=O)c1`, the growth was 42% (inactive). In the case of `NS(=O)(=O)c1ccc(Nc2nc(N/N=C/c3ccc(Cl)cc3)nc(Nc3ccccc3)n2)cc1`, the growth is reported as 72.5% (inactive). For `CNC(=O)c1c(NC(=O)c2cccc(C(F)(F)F)c2F)sc2c1CCC(=O)C2`, the growth was 4.41% (active). With `NC(=O)c1cc(-c2ccc3ncnc(N4CCc5cc(F)c(Cl)cc54)c3c2)cnc1N` the growth was -4.97% (active). `Cc1ccc(NC(=O)c2cc(/C=C/C(=O)NO)cc(C(F)(F)F)c2)cc1Nc1nccc(-c2cccnc2)n1` was tested, and the growth was 0.414% (active). For `Cn1nc(Nc2ccccc2)c(C(=O)NN)c1N`, the growth was 105% (inactive). In the case of `CCc1cc(OC(=O)N2CCC(N3CCCCC3)CC2)ccc1Nc1cc(-c2ccc(-n3cccn3)cc2)[nH]n1`, the growth is reported as 62.5% (inactive). In the case of `O=C(Nc1cccc(-c2nc(-c3ccc(NC(=O)c4cccs4)cc3Cl)no2)c1)Nc1ccc(NC(=O)C2CC2)c(C(F)(F)F)c1`, the growth is reported as 6.9% (active). `COc1ccccc1/C=C/C=N/NC1=NC2C(S1)N(C)C(=O)N2c1ccccc1` (stereo not given) was tested, and the growth was -25.7% (active). `COc1ccc(/C=C(/C)c2ccc3ccc(OC)cc3[o+]2)c(O)c1` was tested, and the growth was 44% (inactive). `O=C(CCCCCCN1CC(=O)N2[C@@H](c3ccc(Cl)s3)c3[nH]c4ccccc4c3C[C@H]2C1=O)NO` was tested, and the growth was 1.42% (active). In the case of `COc1cc(-c2nnc(SCc3ccc(O)c4ncccc34)n2-c2ccccc2)cc(OC)c1OC`, the growth is reported as -17.8% (active). In the case of `CN1CCN(Cc2ccc(/C=N/Nc3ccnc4cc(Cl)ccc34)cc2)CC1`, the growth is reported as 72.4% (inactive). In the case of `COc1ccc(-c2csc(N/N=C/c3c(-c4ccc(S(C)(=O)=O)cc4)nc4ccccn34)n2)cc1`, the growth is reported as 103% (inactive). `Cn1cc(-c2nnc(N)nc2-c2cn(C)c3ccc(F)cc23)c2cc(F)ccc21` was tested, and the growth was 79.3% (inactive). `CN(C)S(=O)(=O)c1oc(-c2ccccc2)nc1C#N` was tested, and the growth was 13.8% (inactive). In the case of `O=S(=O)(Oc1ccc(-c2cn3ccoc3n2)cc1)C1CCCCC1`, the growth is reported as 90.2% (inactive). For `CC[C@]12CC(C(=O)OC)=C3Nc4ccccc4[C@@]34CCN(C14)[C@@H]1c3cc4c(cc3O[C@@H]1[C@H]2O)NC1=C(C(=O)OC)C[C@@]2(CC)C3N(CC[C@@]143)C[C@H]1O[C@H]12` (stereo not given in full), the growth was -1.14% (active). `CS(=O)(=O)Nc1cc(-c2ccc3ncc(C#N)c(Nc4cccc(Cl)c4F)c3c2)cnc1Cl` was tested, and the growth was 0.143% (active). For `COc1ccc(C2CC(c3cccc(OCCCCOc4cccc(C5=NOC(c6ccc(OC)cc6)C5)c4)c3)=NO2)cc1` (stereo not given), the growth was 89.6% (inactive). `CCO/C=N/C1=C(C#N)C(c2ccc(F)cc2)c2sc3c(C)cccc3c2O1` (stereo not given) was tested, and the growth was -22.8% (active). `C#C[C@]1(O)CC[C@H]2[C@@H]3CC=C4c5sc(Nc6ccncc6)nc5CC[C@]4(C)[C@H]3CC[C@@]21C` was tested, and the growth was -24% (active). For `CS(=O)(=O)c1nccc(-c2c(-c3ccc(F)c(OCc4ccccc4)c3)nc3sccn23)n1`, the growth was 5.59% (active). `COc1ccc2c(c1)c(-c1nc(N)nnc1-c1c[nH]c3ccccc13)cn2C` was tested, and the growth was 3.5% (active). With `Cc1ccc(NC(=O)c2ccc(CN3CCN(C)CC3)c(I)c2)cc1Oc1ccc(-c2[nH]nc3ncnc(N)c23)cc1` the growth was 118% (inactive). In the case of `CS(=O)(=O)c1ccc(-n2cc(/C=C/C(=O)c3ccc(NC(=O)CO[N+](=O)[O-])cc3)c(-c3ccc(Cl)cc3)n2)cc1`, the growth is reported as 109% (inactive). In the case of `CN(Cc1ccccc1)S(=O)(=O)/N=C1\NC(=O)NC1=C(Cl)Cl`, the growth is reported as -29.8% (active). For `CSc1ccc(/C(=N/N=C(N)N)c2ccc(Cl)cc2)cc1`, the growth was -45.1% (active). For `CCN(CC)c1ccc2c(c1)Oc1nc(N)c(C#N)c(N)c1C2Sc1ccc(F)cc1` (stereo not given), the growth was -18.4% (active). `NC(=O)N1N=C(c2cc3ccccc3oc2=O)CC1c1cn(-c2ccccc2)nc1-c1ccc(Cl)cc1` (stereo not given) was tested, and the growth was 47% (inactive). With `C#C[C@]1(O)CC[C@H]2[C@@H]3CC=C4c5sc(C6CCOCC6)nc5CC[C@]4(C)[C@H]3CC[C@@]21C` the growth was 56.7% (inactive). With `O=C(CCCCCCNC(=O)c1csc(Br)n1)NO` the growth was 5.2% (active). `O=C(Cn1c(-c2ccccc2)nc2cc(Cl)c(Cl)cc21)N=Nc1c(O)[nH]c2ccc(Cl)cc12` was tested, and the growth was 92.1% (inactive). For `CCOC(=O)c1c(Nc2ccccc2)nn2c(N)c(C#N)c(-c3ccccc3)nc12`, the growth was 70.9% (inactive). In the case of `COc1ccc(-c2c(C(N)=O)c(N)n(Cc3nc4ccccc4[nH]3)c(=O)c2C#N)c(OC)c1`, the growth is reported as 106% (inactive). In the case of `CS(=O)(=O)c1ccc2c(c1)c1c(n2Cc2ccc(Cl)cc2)CCCC1`, the growth is reported as 70.5% (inactive). With `CC(Nc1ncnc2ccc(-c3cnc4cnccn34)cc12)c1ccccc1` (stereo not given) the growth was 52.4% (inactive).
